The values below come from the supplement of paper PMC6763611.

Some results are limits rather than exact numbers.

This test concerns Plasmodium falciparum NF54. Briefly: growth inhibition relative to untreated control; higher = more inhibition. The note with it: 72 h. An outline of the steps: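 Two media were used: minimal RPMI, and minimal RPMI carrying the chorismate end-products folate, pABA, pHBA, tyrosine, phenylalanine and tryptophan at 2.2 μM, 7.3 μM, 7.3 μM, 111 μM and 90 μM for the first five. In these media, P. falciparum NF54 ring stages (1% hematocrit, 1% parasitemia, 100 μL/well) were exposed in dark 96-well half-area plates to a single 5 μM or 1 μM test-compound dose for 72 h at 37 °C. Growth inhibition was then assessed with SYBR Green against untreated wells, subtracting background from uninfected erythrocytes.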

[1] abbreviates: 1 µM, MM + chorismate end-products (CM screening medium).
[2] abbreviates: 5 µM, MM + chorismate end-products (CM screening medium).

In the case of `Cc1nn(Cc2ccccc2)c(Cl)c1C(=O)NC1CCCCCC1`, the growth inhibition reads like this: under setting [1], 16.8%; (1 µM, minimal medium (MM)) < 0%; under setting [2], < 0%; (5 µM, minimal medium (MM)) < 0%.

As to `CO[C@@H]1CN(c2ccc(C#CC3(O)CN4CCC3CC4)c(Cc3ccccc3)n2)C[C@H]1O` (stereo partly specified), the growth inhibition is, setting by setting: under setting [1], 33.3%; (1 µM, minimal medium (MM)) < 0%; under setting [2], 42.8%; (5 µM, minimal medium (MM)) 9.06%.

For `CO/N=C(\C(=O)OC)c1ccccc1CO/N=C(\C)c1cccc(C(F)(F)F)c1`, the growth inhibition runs as follows: under setting [1], 98%; (1 µM, minimal medium (MM)) 96.6%; under setting [2], 91.5%; (5 µM, minimal medium (MM)) 91.8%.

For `CC1(C)OB(O)c2ccc(C3=NOC(c4cc(Cl)c(F)c(Cl)c4)(C(F)(F)F)C3)cc21` (stereo unspecified), the growth inhibition by setting is: under setting [1], 53.3%; (1 µM, minimal medium (MM)) 48.1%; under setting [2], 53.9%; (5 µM, minimal medium (MM)) 11.9%.

Take `Cc1cccc(C(=O)Nc2ccnc(N(C)C3CCN(CC(C)C)CC3)c2)c1`: the growth inhibition under setting [1] is > 100%; the growth inhibition (1 µM, minimal medium (MM)) stood at 61.7%; the growth inhibition under setting [2] worked out at 94.8%; the growth inhibition (5 µM, minimal medium (MM)) came out at 92.4%.

For `Cc1nn(C)c(C)c1NS(=O)(=O)c1c(Cl)cc(-c2ccnc(N3CCNCC3)c2)cc1Cl`, the growth inhibition by setting is: under setting [1], 55.7%; (1 µM, minimal medium (MM)) 79.5%; under setting [2], 84.1%; (5 µM, minimal medium (MM)) 89.6%.

With `CC1COC(Cn2cncn2)(c2ccc(Oc3ccc(Cl)cc3)cc2Cl)O1` (stereo unspecified), the growth inhibition reads like this: under setting [1], 22%; (1 µM, minimal medium (MM)) 38.1%; under setting [2], 67.8%; (5 µM, minimal medium (MM)) 33.6%.

Take `O=C1O[C@@H](CO)CN1c1cc(F)c(C2=CCN(Cc3ccccc3)CC2)c(F)c1`: the growth inhibition is, setting by setting: under setting [1], 19.3%; (1 µM, minimal medium (MM)) 23.4%; under setting [2], 45%; (5 µM, minimal medium (MM)) 49.9%.

Consider `CC(C)(C)C(O)C(Oc1ccc(-c2ccccc2)cc1)n1cncn1` (stereo unspecified), for which the growth inhibition reads like this: under setting [1], 46.2%; (1 µM, minimal medium (MM)) 5.38%; under setting [2], < 0%; (5 µM, minimal medium (MM)) < 0%.

For the molecule `Nc1c2c(nc3sc4c(c13)CCCC4)CCCC2`, the growth inhibition under setting [1] came out at 2.72%; the growth inhibition (1 µM, minimal medium (MM)) came out at 13.8%; the growth inhibition under setting [2] was found to be 52.3%; the growth inhibition (5 µM, minimal medium (MM)) is 13.1%.

Turning to `CO/C=C(/C(=O)OC)c1ccccc1Oc1cc(Oc2ccccc2C#N)ncn1`, the growth inhibition stood at 96% under setting [1]; 94.7% (1 µM, minimal medium (MM)); 90.4% under setting [2]; 92.2% (5 µM, minimal medium (MM)).

On to `Cc1cc(C2=NOC(c3cc(Cl)c(F)c(Cl)c3)(C(F)(F)F)C2)ccc1C(=O)NCc1ccc2c(c1)C(C)(C)OB2O` (stereo unspecified), for which the growth inhibition runs as follows: under setting [1], 19.4%; (1 µM, minimal medium (MM)) < 0%; under setting [2], 40.8%; (5 µM, minimal medium (MM)) 10.9%.

Take `CCc1nn(C)c(C(=O)NCc2ccc(Oc3ccc(C)cc3)cc2)c1Cl`: the growth inhibition was < 0% under setting [1]; 3.68% (1 µM, minimal medium (MM)); < 0% under setting [2]; < 0% (5 µM, minimal medium (MM)).

For `O=C1O[C@@H](COc2ccon2)CN1c1cc(F)c(C2=CCN(Cc3ccccc3)CC2)c(F)c1`, the growth inhibition runs as follows: under setting [1], 13.6%; (1 µM, minimal medium (MM)) < 0%; under setting [2], 54.4%; (5 µM, minimal medium (MM)) 28.6%.
